Where “and” joins values, the source holds several entries; their conditions need not be identical. Equal values may be shown once. Results filed as inconclusive are left out. Some structures have more than one record in an assay (separate samples or runs), and their calls can disagree. Calls of active or inactive are those of the source. The calls were made as follows, unless noted: active = hit-call score of the fitted dose curve at least 0.9, where 1 is the maximum; inactive = score below 0.9.

Experimental findings from PubChem BioAssay (EPA / NIEHS) are described below.

Assay [1] addresses Paired box protein Pax-6 (Homo sapiens) (UniProt P26367). The assay can be described thus: ATG_Pax6_CIS: Attagene CIS-FACTORIAL HepG2 Assay for human Paired Box 6 (PAX6) (AID 2282956). The note with it: HepG2 CIS-FACTORIAL PAX6 reporter transcription, RNA readout; actives raise or lower the signal. The gist of the method:
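Readout: reporter transcript fluorescence after RT-PCR and capillary electrophoresis. Cells: HepG2, transiently transfected with cis-regulated MRTUs. Exposure 24 h. Gain or loss of signal fitted bidirectionally relative to DMSO.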

Assay [2] can be described thus: ATG_PXRE_CIS: Attagene CIS-FACTORIAL HepG2 Assay for human Pregnane X Receptor Element (PXRE) (AID 2282957). Particulars: HepG2 Attagene CIS-FACTORIAL PXRE reporter, mRNA; actives raise or lower the signal. The gist of the method:
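After a 24 h chemical incubation, total RNA from transfected HepG2 cells was reverse-transcribed and reporter cDNA amplified, FAM-labeled, HpaI-digested and sized by capillary electrophoresis. DMSO served as baseline for bidirectional curve fitting.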

Assay [3] can be described thus: ATG_PPRE_CIS: Attagene CIS-FACTORIAL HepG2 Assay for human Peroxisome Proliferator-activated Response Element (PPRE) (AID 2282958). Particulars: HepG2 PPRE cis-element reporter, Attagene transcription factor profiling; actives raise or lower the signal. The gist of the method: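 Read-out: fluorescent reporter mRNA fragments resolved by capillary electrophoresis after RT-PCR. HepG2 cells carried transiently transfected PPRE-driven cis reporter constructs and were dosed for 24 h; gain or loss of signal fitted relative to DMSO.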

Assay [4] can be described thus: ATG_RORE_CIS: Attagene CIS-FACTORIAL HepG2 Assay for human RAR-related Orphan Receptor Element (RORE) (AID 2282959). Particulars: HepG2 Attagene cis-factorial RORE reporter, mRNA; actives raise or lower the signal. The gist of the method: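 Readout: fluorescent reporter mRNA by RT-PCR plus capillary electrophoresis, 24 h after dosing transfected HepG2 cells. Endogenous transcription factor activity on a cis promoter element is measured. Gain or loss of signal fitted against DMSO.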

Assay [5] in a line: ATG_Sox_CIS: Attagene CIS-FACTORIAL HepG2 Assay for human SRY-box transcription factor (SOX) (AID 2282960). Particulars: HepG2 Attagene cis-factorial SOX reporter, mRNA; actives raise or lower the signal. The gist of the method: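 Read-out: fluorescent RT-PCR products of SOX1-linked reporter transcripts resolved by capillary electrophoresis, fitted bidirectionally against DMSO. Transiently transfected HepG2 cells, 24 h after chemical exposure, endogenous transcription factor activity.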

In assay [6] the target is Transcription factor Sp1 (Homo sapiens) (UniProt P08047). The assay is described as follows: ATG_Sp1_CIS: Attagene CIS-FACTORIAL HepG2 Assay for human Specificity Protein 1 (Sp1) (AID 2282961). The note with it: HepG2 Sp1 cis-reporter transcription, actives raise or lower the signal. The method, boiled down:
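Read-out: fluorescence of 6-FAM-labeled, HpaI-digested RT-PCR products separated by capillary electrophoresis. HepG2 cells carried transfected cis-element reporter units and were exposed to chemicals for 24 h; gain or loss of signal fitted relative to DMSO.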

A short description of assay [7]: ATG_SREBP_CIS: Attagene CIS-FACTORIAL HepG2 Assay for human Sterol Regulatory Element Binding (SREBP) (AID 2282962). The note with it: HepG2 Attagene cis-factorial SREBP reporter, mRNA; actives raise or lower the signal. The method, boiled down: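 Readout: fluorescent reporter-transcript peaks resolved by capillary electrophoresis after RT-PCR. Cells were human HepG2 carrying transfected cis-promoter reporter constructs, dosed for 24 h. Gain or loss of signal was fitted against DMSO controls.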

Assay [8] addresses Signal transducer and activator of transcription 3 (Homo sapiens) (UniProt P40763). The assay is described as follows: ATG_STAT3_CIS: Attagene CIS-FACTORIAL HepG2 Assay for human Signal Transducer and Activator of Transcription 3 (STAT3) (AID 2282963). The note with it: HepG2, Attagene cis-factorial STAT3 reporter transcription; actives raise or lower the signal. The gist of the method: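 Cis-factorial format: endogenous transcription factors in HepG2 drive transfected reporter units. After 24 h treatment, reporter RNA was reverse-transcribed, amplified, FAM-labelled and HpaI-digested before CE analysis; activity scored in both directions against DMSO.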

Assay [9] can be described thus: ATG_TA_CIS: Attagene CIS-FACTORIAL HepG2 Assay for human TA Basal Promoter (AID 2282964). The note with it: HepG2 Attagene CIS-factorial TA basal promoter reporter; actives raise or lower the signal. The method, boiled down:
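Steps: transfect HepG2 with MRTUs; dose 24 h; isolate RNA, DNase-treat, reverse-transcribe; PCR and FAM-label reporter cDNA; digest with HpaI 2h at 37 C; run capillary electrophoresis. Activity fitted both directions against DMSO.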

Assay [10] can be described thus: ATG_TCF_b_cat_CIS: Attagene CIS-FACTORIAL HepG2 Assay for human T-Cell-Factor with beta-catenin (TCF/b-cat) (AID 2282965). The note with it: HepG2 TCF/beta-catenin cis-reporter transcription, actives raise or lower the signal. The gist of the method:
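Measured: reporter mRNA in HepG2 transiently transfected with cis-promoter reporter units, 24 h after chemical addition. Fitting was bidirectional, DMSO as negative control.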

Assay [11] in a line: ATG_TAL_CIS: Attagene CIS-FACTORIAL HepG2 Assay for human TAL Basal Promoter (AID 2282966).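 Also: background control endpoint measuring basal TAL promoter reporter mRNA not a specific factor.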 The note with it: HepG2 Attagene cis-factorial TAL promoter reporter; actives raise or lower the signal. The method, boiled down: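 Basal-promoter background-control endpoint from a multiplexed HepG2 reporter panel. Cells were exposed 24 h, then reporter mRNA was read by RT-PCR/CE fluorescence and fitted in both directions relative to DMSO.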

Assay [12] can be described thus: ATG_TGFb_CIS: Attagene CIS-FACTORIAL HepG2 Assay for human Transforming Growth Factor (TGF) (AID 2282967). Particulars: HepG2 Attagene CIS TGFb reporter, mRNA transcription; actives raise or lower the signal. The method, boiled down:
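Cells were dosed for 24 hours, after which total RNA was reverse-transcribed and reporter sequences amplified, labeled and sized by capillary electrophoresis. Activity was fitted in both directions against DMSO.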

A short description of assay [13]: ATG_VDRE_CIS: Attagene CIS-FACTORIAL HepG2 Assay for human Vitamin D Receptor Element (VDRE) (AID 2282968). Particulars: HepG2 VDRE cis-reporter transcription, actives raise or lower the signal. The gist of the method:
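Measures endogenous factor activity through cis-element-driven reporter transcripts in transiently transfected HepG2. Cells are treated 24 h; reporter mRNA is quantified by RT-PCR and capillary electrophoresis; fitting is bidirectional.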

Assay [14] has as its target Estrogen receptor (Homo sapiens) (UniProt P03372). The assay can be described thus: ATG_ERa_TRANS: Attagene TRANS-FACTORIAL HepG2 Assay for human Estrogen Receptor alpha (ERa) (AID 2282970; active = hit-call score of the fitted dose curve at least 0.9, where 1 is the maximum). The note with it: HepG2 Attagene TRANS ERa GAL4 reporter, mRNA. The gist of the method: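 Gal4-fusion ERa transactivation, measured as reporter transcript level in transiently transfected HepG2 cells. Exposure 24 h; RT-PCR plus capillary electrophoresis with fluorescence detection.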

The target in assay [15] is X-box-binding protein 1 (Homo sapiens) (UniProt P17861). The assay is described as follows: ATG_Xbp1_CIS: Attagene CIS-FACTORIAL HepG2 Assay for human X-box Binding Protein 1 (XBP1) (AID 2282972). The note with it: HepG2 XBP1 cis-element reporter, Attagene multiplex; actives raise or lower the signal. The gist of the method: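 Read-out: fluorescent reporter mRNA fragments resolved by capillary electrophoresis after RT-PCR. Human HepG2 liver cells carried transfected cis-promoter reporter units and were exposed to chemicals for 24 hours. Gain or loss of signal fitted relative to DMSO baseline.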

Assay [16] is described as follows: ATG_M_19_TRANS: Attagene TRANS-FACTORIAL HepG2 Assay for M19 Transcription Factor (Internal Marker) (AID 2282974; active = hit-call score of the fitted dose curve at least 0.9, where 1 is the maximum). The note with it: HepG2 Attagene TRANS-FACTORIAL M19 internal marker reporter. The gist of the method: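 24 h chemical exposure of transiently transfected HepG2 (MRTU library). RNA → oligo(dT) RT → PCR → 6-FAM labelling → HpaI cut → CE fluorescence. Positive-direction fit vs DMSO baseline; background internal-marker readout.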

In assay [17] the target is Steroid hormone receptor ERR1 (Homo sapiens) (UniProt P11474). The assay is described as follows: ATG_ERRa_TRANS: Attagene TRANS-FACTORIAL HepG2 Assay for human Estrogen-Related Receptor alpha (ERRa) (AID 2282971; active = hit-call score of the fitted dose curve at least 0.9, where 1 is the maximum). The note with it: HepG2 Attagene TRANS reporter, ERRa transactivation. The method, boiled down: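 HepG2 cells transiently transfected with GAL4-UAS reporter units and chimeric NR-Gal4 constructs; after 24 hour compound incubation, reporter mRNA quantified by RT-PCR, fluorescent labelling and capillary electrophoresis, gain of signal versus DMSO.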

The nature of assay [18]: ATG_GAL4_TRANS: Attagene TRANS-FACTORIAL HepG2 Assay for GAL4 (Internal Marker) (AID 2282976; active = hit-call score of the fitted dose curve at least 0.9, where 1 is the maximum). The note with it: HepG2 Attagene TRANS GAL4 internal marker reporter. The method, boiled down:
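Background-control readout: GAL4-UAS reporter transcript in transiently transfected HepG2 cells after 24 h compound exposure. Measured by RT-PCR, 6-FAM primer extension, HpaI digest and capillary electrophoresis; gain-of-signal fit versus DMSO.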

In assay [19] the target is Estrogen-related receptor gamma (Homo sapiens) (UniProt P62508). The assay is described as follows: ATG_ERRg_TRANS: Attagene TRANS-FACTORIAL HepG2 Assay for human Estrogen-Related Receptor gamma (ERRg) (AID 2282977; active = hit-call score of the fitted dose curve at least 0.9, where 1 is the maximum;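 also: hits increase reporter signal over DMSO so potencies reflect activators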). The note with it: HepG2 Attagene TRANS reporter, ERRg transactivation. The gist of the method:
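Readout: fluorescent reporter-mRNA fragments resolved by capillary electrophoresis after RT-PCR and HpaI cut. Cells: transiently transfected HepG2 carrying GAL4-UAS reporters driven by exogenous NR-Gal4 chimeras, dosed 24 h. Activity fitted upward relative to DMSO baseline.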

Chain of Transcription factor Sp1 (Homo sapiens) (P08047 whole entry, looked up): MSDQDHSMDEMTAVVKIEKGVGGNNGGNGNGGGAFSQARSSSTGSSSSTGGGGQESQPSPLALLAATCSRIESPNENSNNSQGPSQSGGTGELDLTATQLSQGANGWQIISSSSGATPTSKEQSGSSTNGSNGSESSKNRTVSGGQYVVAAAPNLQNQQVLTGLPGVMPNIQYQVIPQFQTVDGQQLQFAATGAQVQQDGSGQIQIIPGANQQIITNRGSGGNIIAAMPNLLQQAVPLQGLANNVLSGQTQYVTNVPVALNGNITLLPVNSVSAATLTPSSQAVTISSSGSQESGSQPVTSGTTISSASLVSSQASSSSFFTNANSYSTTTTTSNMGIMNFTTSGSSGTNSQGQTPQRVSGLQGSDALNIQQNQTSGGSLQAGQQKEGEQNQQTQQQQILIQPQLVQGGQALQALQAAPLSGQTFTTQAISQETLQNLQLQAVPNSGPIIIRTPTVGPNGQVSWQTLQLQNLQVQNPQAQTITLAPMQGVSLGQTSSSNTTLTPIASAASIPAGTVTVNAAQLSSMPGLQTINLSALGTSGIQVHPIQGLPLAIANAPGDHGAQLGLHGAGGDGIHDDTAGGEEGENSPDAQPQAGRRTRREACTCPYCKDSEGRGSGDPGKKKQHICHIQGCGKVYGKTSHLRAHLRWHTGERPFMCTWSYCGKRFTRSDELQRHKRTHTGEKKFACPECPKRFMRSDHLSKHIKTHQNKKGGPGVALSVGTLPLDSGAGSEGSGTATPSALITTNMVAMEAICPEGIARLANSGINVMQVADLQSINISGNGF
Chain of X-box-binding protein 1 (Homo sapiens) (P17861 whole entry, looked up, the tested form may be a part): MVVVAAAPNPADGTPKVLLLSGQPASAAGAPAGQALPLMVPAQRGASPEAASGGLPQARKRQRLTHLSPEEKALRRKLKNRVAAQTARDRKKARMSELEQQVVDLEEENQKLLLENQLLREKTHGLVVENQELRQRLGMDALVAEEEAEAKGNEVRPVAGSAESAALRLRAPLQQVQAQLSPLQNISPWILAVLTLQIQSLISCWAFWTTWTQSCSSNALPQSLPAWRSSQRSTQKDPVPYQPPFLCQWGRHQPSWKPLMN
Chain of Signal transducer and activator of transcription 3 (Homo sapiens) (P40763 whole entry, looked up): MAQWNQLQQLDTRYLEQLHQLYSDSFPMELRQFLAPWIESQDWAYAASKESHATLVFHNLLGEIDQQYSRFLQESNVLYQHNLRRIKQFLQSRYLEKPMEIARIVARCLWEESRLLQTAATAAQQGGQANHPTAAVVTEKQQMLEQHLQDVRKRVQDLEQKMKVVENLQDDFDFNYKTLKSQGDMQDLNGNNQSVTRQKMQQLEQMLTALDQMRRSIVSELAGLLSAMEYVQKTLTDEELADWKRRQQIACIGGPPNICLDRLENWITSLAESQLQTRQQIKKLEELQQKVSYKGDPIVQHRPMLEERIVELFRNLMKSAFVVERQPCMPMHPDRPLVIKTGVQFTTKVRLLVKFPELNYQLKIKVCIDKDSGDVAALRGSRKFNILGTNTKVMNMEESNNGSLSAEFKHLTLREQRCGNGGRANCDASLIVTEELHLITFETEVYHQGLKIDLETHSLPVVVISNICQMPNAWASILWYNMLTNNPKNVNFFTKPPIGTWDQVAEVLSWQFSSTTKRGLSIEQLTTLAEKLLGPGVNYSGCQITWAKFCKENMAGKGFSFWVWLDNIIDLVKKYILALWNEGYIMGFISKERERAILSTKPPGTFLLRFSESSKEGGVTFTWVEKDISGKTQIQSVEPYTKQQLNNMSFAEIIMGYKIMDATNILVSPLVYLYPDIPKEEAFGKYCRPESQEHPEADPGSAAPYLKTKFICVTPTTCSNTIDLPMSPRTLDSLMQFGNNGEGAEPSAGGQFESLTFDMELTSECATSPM
Chain of Paired box protein Pax-6 (Homo sapiens) (P26367 whole entry, looked up): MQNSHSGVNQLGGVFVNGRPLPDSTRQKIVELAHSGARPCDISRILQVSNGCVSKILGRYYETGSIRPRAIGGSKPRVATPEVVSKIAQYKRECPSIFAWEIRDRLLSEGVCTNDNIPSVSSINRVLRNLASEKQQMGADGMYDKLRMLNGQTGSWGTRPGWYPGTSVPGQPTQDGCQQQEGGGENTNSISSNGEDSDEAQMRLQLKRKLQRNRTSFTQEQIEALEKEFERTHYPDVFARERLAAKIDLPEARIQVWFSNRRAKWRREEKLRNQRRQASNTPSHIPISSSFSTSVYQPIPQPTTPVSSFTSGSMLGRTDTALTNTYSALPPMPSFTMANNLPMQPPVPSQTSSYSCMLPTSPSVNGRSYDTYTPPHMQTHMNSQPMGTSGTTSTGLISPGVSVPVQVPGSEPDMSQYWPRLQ
Chain of Estrogen receptor (Homo sapiens) (P03372 whole entry, looked up, the tested form may be a part): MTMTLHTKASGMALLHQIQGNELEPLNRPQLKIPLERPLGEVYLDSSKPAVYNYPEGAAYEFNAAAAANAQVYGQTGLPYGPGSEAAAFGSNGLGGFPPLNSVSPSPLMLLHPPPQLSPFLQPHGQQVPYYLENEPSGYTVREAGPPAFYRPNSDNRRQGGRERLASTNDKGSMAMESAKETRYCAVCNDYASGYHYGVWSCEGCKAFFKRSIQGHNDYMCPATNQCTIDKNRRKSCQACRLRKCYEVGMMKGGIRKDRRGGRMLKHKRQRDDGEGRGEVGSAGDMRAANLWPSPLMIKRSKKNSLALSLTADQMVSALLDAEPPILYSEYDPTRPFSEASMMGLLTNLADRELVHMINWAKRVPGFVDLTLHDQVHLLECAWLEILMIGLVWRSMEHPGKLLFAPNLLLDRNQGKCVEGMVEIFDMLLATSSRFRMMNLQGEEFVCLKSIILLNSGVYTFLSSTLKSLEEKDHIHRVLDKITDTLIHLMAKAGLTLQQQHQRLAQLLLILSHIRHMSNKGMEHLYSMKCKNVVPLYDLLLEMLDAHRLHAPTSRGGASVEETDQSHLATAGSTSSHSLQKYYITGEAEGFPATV
Chain of Estrogen-related receptor gamma (Homo sapiens) (P62508 whole entry, looked up, the tested form may be a part): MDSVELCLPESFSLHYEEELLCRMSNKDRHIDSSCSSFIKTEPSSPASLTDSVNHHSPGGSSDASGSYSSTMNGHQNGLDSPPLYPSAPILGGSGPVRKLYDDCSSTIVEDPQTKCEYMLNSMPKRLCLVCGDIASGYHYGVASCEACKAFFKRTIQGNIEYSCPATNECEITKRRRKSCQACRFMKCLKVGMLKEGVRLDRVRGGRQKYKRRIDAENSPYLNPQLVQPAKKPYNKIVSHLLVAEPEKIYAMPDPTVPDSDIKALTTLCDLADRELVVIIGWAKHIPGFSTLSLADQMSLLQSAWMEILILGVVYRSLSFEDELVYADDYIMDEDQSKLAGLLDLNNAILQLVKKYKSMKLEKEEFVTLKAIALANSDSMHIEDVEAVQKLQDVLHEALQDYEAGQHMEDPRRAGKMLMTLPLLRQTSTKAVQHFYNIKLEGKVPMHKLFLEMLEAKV
Chain of Steroid hormone receptor ERR1 (Homo sapiens) (P11474 whole entry, looked up, the tested form may be a part): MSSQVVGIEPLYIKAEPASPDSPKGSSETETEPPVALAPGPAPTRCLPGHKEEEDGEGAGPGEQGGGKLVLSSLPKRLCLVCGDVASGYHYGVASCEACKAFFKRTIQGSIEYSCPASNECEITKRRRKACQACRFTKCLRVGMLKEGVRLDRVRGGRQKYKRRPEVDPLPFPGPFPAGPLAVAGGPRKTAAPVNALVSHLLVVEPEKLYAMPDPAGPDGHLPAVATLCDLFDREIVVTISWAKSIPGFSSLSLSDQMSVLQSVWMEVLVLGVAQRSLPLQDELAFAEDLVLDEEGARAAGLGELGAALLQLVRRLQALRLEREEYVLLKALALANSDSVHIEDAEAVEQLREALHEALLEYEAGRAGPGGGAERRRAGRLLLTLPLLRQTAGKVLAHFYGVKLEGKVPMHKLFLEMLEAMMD

As for `O=C(O)c1ccccc1-n1cc(C(=O)O)c(=O)c2cc(Nc3c(F)cc(F)cc3Cl)c(Cl)cc21`, the compound was classed as inactive in [1], in assay [3], in assay [4], in [5], in assay [6] and in [7]. For the same compound, the compound was called inactive in [8], in assay [9], in assay [10], in [11], in assay [12] and in assay [13]. Besides, the compound was called inactive in assay [14] and in [15]. Moreover, the AC50 (in general, the midpoint of the concentration-response curve, whichever way the signal moves) in assay [2] was 62.3 µM (active).

Regarding `CCCCOC(=O)CC(CC(=O)OCCCC)(OC(C)=O)C(=O)OCCCC`, the compound was called inactive in [1], in assay [3], in assay [4], in [5], in assay [6] and in [7]. Further, the result in assay [8], in assay [9], in [10], in [11], in [12] and in [15] was inactive. Moreover, in [16], the compound was classed as inactive. Besides, the AC50 in [2] was 1.18 µM (active) and 705 nM (active); in assay [4], 27.5 µM (active); in assay [13], 8 µM (active) and 4.3 µM (active).

As for `Cc1cc(F)ccc1-c1cc(N2CC[C@@H](O)[C@H]2CO)ncc1N(C)C(=O)C(C)(C)c1cc(C(F)(F)F)cc(C(F)(F)F)c1`, the compound was called inactive in assay [1], in assay [3], in assay [4], in assay [5], in assay [6] and in [7]. The outcome in assay [8], in [9], in [10], in assay [11], in assay [12] and in [13] was inactive. The call in assay [14], in assay [15] and in assay [16] was inactive. Besides, the AC50 in assay [2] is 0.35 µM (active).

Take `O=CCCCC=O`: the result in assay [1], in assay [2], in [3], in [4], in [5] and in assay [6] was inactive. The outcome in assay [7], in [8], in assay [9], in assay [11], in [12] and in [13] was inactive. For the same compound, the compound was classed as inactive in assay [14], in assay [17], in [15], in assay [16], in [18] and in assay [19]. Also, the AC50 in [10] was 71.9 µM (active) and 100 µM (active).
